Measurements as given in PubChem BioAssay (EPA / NIEHS).
The source made the active and inactive calls. The calls were made as follows: active = hit-call score of the fitted dose curve at least 0.9, where 1 is the maximum; inactive = score below 0.9.

System: not listed separately
Experiment: ATG_CRE_CIS: Attagene CIS-FACTORIAL HepG2 Assay for human cAMP Responsive Element (CRE) binding protein 3 (AID 2282926)
Details: HepG2 CRE cis-reporter, Attagene multiplexed mRNA; actives raise or lower the signal
Summary of the method: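 Multiplexed transcription-unit reporters transfected into HepG2; 24 h dosing; RT-PCR/capillary electrophoresis fluorescence read-out; bidirectional fit vs DMSO.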

Structure (SMILES) | outcome
CO[Si](C)(OC)c1ccccc1 | inactive
C=CCOC(=O)CCC1CCCCC1 | inactive
C=C(C)[C@@H]1CC[C@@H](C)C[C@@H]1O | inactive
CCCCCCCCCCCCCCCCCC(=O)OCC(CC)CCCC (stereo not drawn) | inactive
Clc1sc(Cl)c(Cl)c1Cl | inactive
CN(C)CCCN | inactive
CC(=O)O[C@H](CC(=O)[O-])C[N+](C)(C)C | inactive
CCCC(C)C=O (stereo not drawn) | inactive
CCN(CC)c1ccc2c(-c3ccccc3C(=O)O)c3ccc(=[N+](CC)CC)cc-3oc2c1 | inactive
CC1CC(OC(=O)c2ccccc2O)CC(C)(C)C1 (stereo not drawn) | inactive
Cc1cccc(C)c1[N+](=O)[O-] | inactive
NNc1nc(-c2ccc(N)cc2)cs1 | inactive
CCCCc1ccc(N)cc1 | inactive
CCC(C)CCCC(C)(C)O (stereo not drawn) | inactive
CC(CCO)CCCC(C)(C)O (stereo not drawn) | inactive
CC(=O)O[C@]1(C(C)=O)CC[C@H]2[C@@H]3C[C@H](C)C4=CC(=O)CC[C@]4(C)[C@H]3CC[C@@]21C | inactive
CC[C@]12CCCN3CCc4c(n(c5ccccc45)[C@@](O)(C(=O)OC)C1)[C@@H]32 | inactive
BrC1CCC(Br)C(Br)CCC(Br)C(Br)CCC1Br (stereo not drawn) | inactive
CCCCCCCCC=O | inactive

Structure (SMILES) | outcome
Nc1cc(N)cc(C(=O)O)c1 | inactive
ClCCCl | inactive
Cc1ccc(Nc2ccc(O)c3c2C(=O)c2ccccc2C3=O)cc1 | inactive
c1ccc2sc(SN(C3CCCCC3)C3CCCCC3)nc2c1 | inactive
COc1nc(C)nc(N)n1 | inactive
COc1cc(C=O)ccc1OC(=O)C(C)C | inactive
CCCCCCCCCC=O | inactive
S=C(S)NCCNC(=S)S | inactive
Cc1ccccc1C=O | inactive
OCc1cccnc1 | inactive
O=C(O)c1cccc(C(F)(F)F)c1 | inactive
CC(=O)OCCOC(C)=O | inactive
O=C(OCc1ccccc1)C(=O)OCc1ccccc1 | inactive
O=Nc1ccc(Nc2ccccc2)cc1 | inactive
CC(C=O)Cc1ccc(C(C)C)cc1 (stereo not drawn) | inactive
CC(C)=CCO | inactive
Nc1cc([N+](=O)[O-])ccc1O | inactive
O=C(O)Cc1cccc2ccccc12 | inactive
CCC/C=C/C=O | inactive

Target: CCAAT/enhancer-binding protein beta (Homo sapiens) (UniProt P17676)
Sequence (P17676 whole entry, looked up): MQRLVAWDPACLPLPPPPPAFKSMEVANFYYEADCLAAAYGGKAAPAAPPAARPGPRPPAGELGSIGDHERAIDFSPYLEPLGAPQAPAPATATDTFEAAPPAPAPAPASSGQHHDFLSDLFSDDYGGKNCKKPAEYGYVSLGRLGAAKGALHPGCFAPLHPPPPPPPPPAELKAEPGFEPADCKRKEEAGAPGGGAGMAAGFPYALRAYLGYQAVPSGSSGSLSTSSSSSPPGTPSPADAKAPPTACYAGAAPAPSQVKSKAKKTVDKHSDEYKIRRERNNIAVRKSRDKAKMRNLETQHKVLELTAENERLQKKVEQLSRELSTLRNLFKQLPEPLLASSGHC
Experiment: ATG_C_EBP_CIS: Attagene CIS-FACTORIAL HepG2 Assay for human CCAAT/Enhancer Binding Protein (C/EBP) beta (AID 2282927)
Details: HepG2 Attagene cis-factorial transcription factor reporter; actives raise or lower the signal
Summary of the method: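 Transiently transfected HepG2 (MRTU library, endogenous TF-driven promoters); 24 h dosing; total RNA → oligo(dT) RT → PCR → 6-FAM primer extension → HpaI digest → CE; fit bidirectionally vs DMSO.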

Structure (SMILES) | outcome | AC50
CO[Si](C)(OC)c1ccccc1 | inactive | –
C=CCOC(=O)CCC1CCCCC1 | inactive | –
C=C(C)[C@@H]1CC[C@@H](C)C[C@@H]1O | inactive | –
CCCCCCCCCCCCCCCCCC(=O)OCC(CC)CCCC (stereo not drawn) | inactive | –
Clc1sc(Cl)c(Cl)c1Cl | inactive | –
CN(C)CCCN | inactive | –
CC(=O)O[C@H](CC(=O)[O-])C[N+](C)(C)C | inactive | –
CCN(CC)c1ccc2c(-c3ccccc3C(=O)O)c3ccc(=[N+](CC)CC)cc-3oc2c1 | inactive | –
CC1CC(OC(=O)c2ccccc2O)CC(C)(C)C1 (stereo not drawn) | inactive | –
Cc1cccc(C)c1[N+](=O)[O-] | inactive | –
NNc1nc(-c2ccc(N)cc2)cs1 | inactive | –
CCCCc1ccc(N)cc1 | inactive | –
CCC(C)CCCC(C)(C)O (stereo not drawn) | inactive | –
CC(CCO)CCCC(C)(C)O (stereo not drawn) | inactive | –
CC(=O)O[C@]1(C(C)=O)CC[C@H]2[C@@H]3C[C@H](C)C4=CC(=O)CC[C@]4(C)[C@H]3CC[C@@]21C | inactive | –
CC[C@]12CCCN3CCc4c(n(c5ccccc45)[C@@](O)(C(=O)OC)C1)[C@@H]32 | inactive | –
BrC1CCC(Br)C(Br)CCC(Br)C(Br)CCC1Br (stereo not drawn) | inactive | –
CCCCCCCCC=O | inactive | –
Nc1cc(N)cc(C(=O)O)c1 | inactive | –

Structure (SMILES) | outcome | AC50
ClCCCl | inactive | –
Cc1ccc(Nc2ccc(O)c3c2C(=O)c2ccccc2C3=O)cc1 | inactive | –
c1ccc2sc(SN(C3CCCCC3)C3CCCCC3)nc2c1 | inactive | –
COc1nc(C)nc(N)n1 | inactive | –
COc1cc(C=O)ccc1OC(=O)C(C)C | inactive | –
CCCCCCCCCC=O | inactive | –
S=C(S)NCCNC(=S)S | inactive | –
Cc1ccccc1C=O | inactive | –
OCc1cccnc1 | inactive | –
O=C(O)c1cccc(C(F)(F)F)c1 | inactive | –
CC(=O)OCCOC(C)=O | inactive | –
O=C(OCc1ccccc1)C(=O)OCc1ccccc1 | inactive | –
O=Nc1ccc(Nc2ccccc2)cc1 | – | 8.78 µM (active)
CC(C=O)Cc1ccc(C(C)C)cc1 (stereo not drawn) | inactive | –
CC(C)=CCO | inactive | –
Nc1cc([N+](=O)[O-])ccc1O | inactive | –
O=C(O)Cc1cccc2ccccc12 | inactive | –
CCC/C=C/C=O | inactive | –

System: not listed separately
Experiment: ATG_CMV_CIS: Attagene CIS-FACTORIAL HepG2 Assay for human CMV (Internal Marker) (AID 2282928);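 also: endpoint acts as a background internal control marker rather than a target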
Details: HepG2 CMV promoter reporter, transcription factor profiling; actives raise or lower the signal
Summary of the method: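 Cell system: HepG2, transiently transfected multiple reporter units under cis promoters. Exposure: 24 h. Detection: RT-PCR, FAM labeling, HpaI digestion, capillary electrophoresis. Analysis: bidirectional, DMSO baseline.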

Structure (SMILES) | outcome | AC50
CO[Si](C)(OC)c1ccccc1 | inactive | –
C=CCOC(=O)CCC1CCCCC1 | inactive | –
C=C(C)[C@@H]1CC[C@@H](C)C[C@@H]1O | inactive | –
CCCCCCCCCCCCCCCCCC(=O)OCC(CC)CCCC (stereo not drawn) | inactive | –
Clc1sc(Cl)c(Cl)c1Cl | inactive | –
CN(C)CCCN | inactive | –
CC(=O)O[C@H](CC(=O)[O-])C[N+](C)(C)C | inactive | –
CCCC(C)C=O (stereo not drawn) | inactive | –
CCN(CC)c1ccc2c(-c3ccccc3C(=O)O)c3ccc(=[N+](CC)CC)cc-3oc2c1 | inactive | –
CC1CC(OC(=O)c2ccccc2O)CC(C)(C)C1 (stereo not drawn) | – | 100 µM (active)
Cc1cccc(C)c1[N+](=O)[O-] | inactive | –
NNc1nc(-c2ccc(N)cc2)cs1 | inactive | –
CCCCc1ccc(N)cc1 | inactive | –
CCC(C)CCCC(C)(C)O (stereo not drawn) | inactive | –
CC(CCO)CCCC(C)(C)O (stereo not drawn) | inactive | –
CC(=O)O[C@]1(C(C)=O)CC[C@H]2[C@@H]3C[C@H](C)C4=CC(=O)CC[C@]4(C)[C@H]3CC[C@@]21C | inactive | –
CC[C@]12CCCN3CCc4c(n(c5ccccc45)[C@@](O)(C(=O)OC)C1)[C@@H]32 | inactive | –
BrC1CCC(Br)C(Br)CCC(Br)C(Br)CCC1Br (stereo not drawn) | – | 23.9 µM (active)
CCCCCCCCC=O | inactive | –

Structure (SMILES) | outcome | AC50
Nc1cc(N)cc(C(=O)O)c1 | inactive | –
ClCCCl | inactive | –
Cc1ccc(Nc2ccc(O)c3c2C(=O)c2ccccc2C3=O)cc1 | inactive | –
c1ccc2sc(SN(C3CCCCC3)C3CCCCC3)nc2c1 | – | 8.13 µM (active)
COc1nc(C)nc(N)n1 | inactive | –
COc1cc(C=O)ccc1OC(=O)C(C)C | inactive | –
CCCCCCCCCC=O | inactive | –
S=C(S)NCCNC(=S)S | inactive | –
Cc1ccccc1C=O | inactive | –
OCc1cccnc1 | inactive | –
O=C(O)c1cccc(C(F)(F)F)c1 | inactive | –
CC(=O)OCCOC(C)=O | inactive | –
O=C(OCc1ccccc1)C(=O)OCc1ccccc1 | inactive | –
O=Nc1ccc(Nc2ccccc2)cc1 | – | 8.52 µM (active)
CC(C=O)Cc1ccc(C(C)C)cc1 (stereo not drawn) | inactive | –
CC(C)=CCO | inactive | –
Nc1cc([N+](=O)[O-])ccc1O | inactive | –
O=C(O)Cc1cccc2ccccc12 | inactive | –
CCC/C=C/C=O | inactive | –
